# Measured values as given in PubChem BioAssay AID651671 (Sanford-Burnham Center for Chemical Genomics, 2012).
# The other results are listed elsewhere or left out. The source made the active and inactive calls.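 Rule for the calls: active = activation of at least 7% in one or more replicates; inactive = the rest.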
# Assay: alpha-DG glycosylation enhancers, retest, confirmation, single concentration, Pro5-aDG cells (AID 651671);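 note: cells exposed to compound for two days before detection; 0% = DMSO-treated Pro5 cells and 100% = DMSO-treated B10-LARGE cells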
# Details: IIH6 AlphaLISA, active compounds read high, screened at 10 µM (by protocol), scaled to LARGE-overexpressing B10 cells as 100%
row,SMILES,activation
1,OC[C@@H]1CN(Cc2ccc(-c3ccccc3)cc2)C[C@H](n2cnc3c(NC4CCCC4)ncnc32)O1,4.21% (inactive)
2,O=c1ccc2cc(S(=O)(=O)N3CCN(c4ccccc4)CC3)ccc2o1,-0.742% (inactive)
3,Cc1cccc(CN2CCC(CNC(=O)Nc3ccc(F)c(Cl)c3)CC2)c1,11% (active)
4,CC(C)c1cc(Cn2c3ccccc3c(=O)n2C(C)Cn2cc(C3CC3)nn2)on1 (configuration not stated),0.475% (inactive)
5,COc1ccccc1N1CCN(C(=O)c2cc(-c3ccc(Br)cc3)on2)CC1,-0.683% (inactive)
6,COc1ccc(NC(=O)CSc2nnc(-c3ccccc3F)n2C2CC2)cc1S(N)(=O)=O,-0.758% (inactive)
7,CCOC(=O)C1(CCOC)CCN(Cc2cc3ccccc3s2)CC1,-0.438% (inactive)
8,CN1CCN(S(=O)(=O)c2cccc(C(=O)Nc3sccc3C#N)c2)CC1,42% (active)
9,O=C(NC(c1ccc(-c2ccccc2)cc1)c1cnccn1)C1CCN(CCOc2ccc(Cl)cc2Cl)CC1 (configuration not stated),3.11% (inactive)
10,COc1cc(CNCCN(C)C)ccc1OCc1c(F)cccc1Cl,6.71% (active)
11,Cc1cc(C)c2[nH]c(=O)c(CN(Cc3ccccc3)C(=S)NCCCN(C)C)cc2c1,1.74% (inactive)
12,CCc1ccccc1S(=O)(=O)Cc1ccc(C(=O)NCCc2ccccc2)o1,-0.875% (inactive)
13,CCn1cc(CN2CCC(C(=O)Nc3cccc(-c4cccc(Cl)c4)c3)CC2)c(C)n1,9.24% (active)
14,O=C(c1ccc(N2CCCC2=O)cc1)N1CCN(c2ccc(C(F)(F)F)cc2[N+](=O)[O-])CC1,1.5% (inactive)
15,COc1cccc(C(=O)Nc2nnc(S(=O)(=O)N3CCCCC3)s2)c1,-0.562% (inactive)
16,Cc1ccc(NC(=O)c2ccc(Oc3ncccn3)cc2)cc1,-0.983% (inactive)
17,COc1ccccc1C1SCCN1C(=O)c1ccc([N+](=O)[O-])cc1 (configuration not stated),-0.592% (inactive)
18,CC(C)C(=O)NCC(c1cccs1)S(=O)(=O)c1ccc(F)cc1 (configuration not stated),0.3% (inactive)
19,Cc1ccc(NC(=O)CN(C)CC(=O)Nc2cccc(F)c2)cc1[N+](=O)[O-],1.48% (inactive)
20,CN(Cc1ccccc1)CC(O)COc1ccc(CNCc2cc3ccccc3s2)cc1 (configuration not stated),0.15% (inactive)
21,CC(=O)Oc1cccc(N2C(=O)C3CC=C(Cl)CC3C2=O)c1 (configuration not stated),0.562% (inactive)
22,CC(C)OC(=O)CN1C(=O)C(=O)c2ccccc21,8.05% (active)
23,CN(C)CCCNC(=O)/C=C/c1ccc(OCc2c(F)cccc2Cl)cc1,8.53% (active)
24,CCOc1ccccc1Nc1nnc(SCC(=O)NCC2CCCO2)s1 (configuration not stated),0.625% (inactive)
25,CCOc1ccc(OCC(=O)Nc2c3c(nn2C(C)(C)C)CS(=O)(=O)C3)cc1,0.637% (inactive)
26,Nc1scc[n+]1Cc1cccc2cccnc12,-0.533% (inactive)
27,CCCn1c(=N)n(CC(=O)c2ccc(Cl)c(Cl)c2)c2ccccc21,11% (active)
